Data on 2 compounds can be found in ChEMBL document CHEMBL1961873, “Compounds: GSK PKIS; Assays: Nanosyn kinase panel” (2012).

Assay [1] addresses T1, Inhibitor of nuclear factor kappa-B kinase subunit epsilon (Homo sapiens) (UniProt Q14164).
T1 sequence (whole entry): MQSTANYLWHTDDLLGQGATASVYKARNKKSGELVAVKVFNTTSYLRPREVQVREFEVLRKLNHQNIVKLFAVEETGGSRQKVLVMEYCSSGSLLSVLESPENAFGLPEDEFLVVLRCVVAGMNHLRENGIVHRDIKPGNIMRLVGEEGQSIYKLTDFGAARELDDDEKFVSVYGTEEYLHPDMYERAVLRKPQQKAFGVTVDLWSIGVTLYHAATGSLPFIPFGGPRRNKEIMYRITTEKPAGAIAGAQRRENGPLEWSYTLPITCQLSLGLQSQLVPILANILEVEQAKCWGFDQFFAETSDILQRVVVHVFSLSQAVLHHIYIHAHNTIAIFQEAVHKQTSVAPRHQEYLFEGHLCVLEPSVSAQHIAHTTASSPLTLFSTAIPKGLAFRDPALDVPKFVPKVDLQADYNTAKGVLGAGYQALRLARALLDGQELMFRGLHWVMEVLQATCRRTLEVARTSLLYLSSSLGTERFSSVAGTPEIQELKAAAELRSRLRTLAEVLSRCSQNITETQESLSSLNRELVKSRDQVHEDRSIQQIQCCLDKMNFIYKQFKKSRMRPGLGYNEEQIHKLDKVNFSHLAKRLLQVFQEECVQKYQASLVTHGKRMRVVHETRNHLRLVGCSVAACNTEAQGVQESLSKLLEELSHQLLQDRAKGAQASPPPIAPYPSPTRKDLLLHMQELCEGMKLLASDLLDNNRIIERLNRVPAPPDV
As to conditions: at 1 µM.

Assay [2] concerns the target T2, Serine/threonine-protein kinase Nek1 (Homo sapiens) (UniProt Q96PY6).
T2 sequence (whole entry): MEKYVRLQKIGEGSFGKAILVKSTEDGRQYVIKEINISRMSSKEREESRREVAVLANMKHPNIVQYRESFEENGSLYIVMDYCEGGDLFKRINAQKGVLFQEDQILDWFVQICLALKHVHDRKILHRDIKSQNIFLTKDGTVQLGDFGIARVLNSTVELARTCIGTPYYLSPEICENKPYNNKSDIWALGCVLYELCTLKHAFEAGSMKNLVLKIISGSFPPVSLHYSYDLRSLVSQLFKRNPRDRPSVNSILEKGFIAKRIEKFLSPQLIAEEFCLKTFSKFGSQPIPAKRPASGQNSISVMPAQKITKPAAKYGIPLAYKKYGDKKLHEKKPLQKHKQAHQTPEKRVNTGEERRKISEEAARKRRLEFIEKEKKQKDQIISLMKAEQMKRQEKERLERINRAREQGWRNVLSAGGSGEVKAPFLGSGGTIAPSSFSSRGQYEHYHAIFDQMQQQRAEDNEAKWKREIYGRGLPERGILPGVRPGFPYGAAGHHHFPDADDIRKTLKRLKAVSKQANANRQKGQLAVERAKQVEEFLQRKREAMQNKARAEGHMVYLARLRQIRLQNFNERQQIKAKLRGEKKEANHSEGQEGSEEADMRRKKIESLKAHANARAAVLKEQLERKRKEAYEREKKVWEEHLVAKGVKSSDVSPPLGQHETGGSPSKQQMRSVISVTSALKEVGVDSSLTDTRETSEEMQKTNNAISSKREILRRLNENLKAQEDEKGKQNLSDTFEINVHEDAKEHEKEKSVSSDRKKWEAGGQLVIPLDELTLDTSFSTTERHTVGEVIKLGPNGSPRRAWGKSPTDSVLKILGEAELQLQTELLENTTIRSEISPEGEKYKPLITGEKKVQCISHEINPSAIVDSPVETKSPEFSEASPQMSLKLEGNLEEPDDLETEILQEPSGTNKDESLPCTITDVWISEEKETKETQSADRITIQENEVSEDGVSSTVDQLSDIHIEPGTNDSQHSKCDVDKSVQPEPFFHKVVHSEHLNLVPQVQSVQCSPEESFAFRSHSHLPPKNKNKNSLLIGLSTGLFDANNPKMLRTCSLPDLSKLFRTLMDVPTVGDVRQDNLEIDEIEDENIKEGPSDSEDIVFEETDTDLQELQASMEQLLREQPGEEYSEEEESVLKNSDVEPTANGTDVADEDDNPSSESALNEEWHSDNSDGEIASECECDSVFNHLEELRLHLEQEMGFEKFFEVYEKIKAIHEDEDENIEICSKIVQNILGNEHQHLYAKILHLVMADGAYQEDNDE
As to conditions: at 0.1 µM.

The target in assay [3] is T2, Serine/threonine-protein kinase Nek1 (Homo sapiens). As to conditions: at 1 µM.
The target of assay [4] is T3, Serine/threonine-protein kinase Nek2 (Homo sapiens) (UniProt P51955).
T3 sequence (whole entry): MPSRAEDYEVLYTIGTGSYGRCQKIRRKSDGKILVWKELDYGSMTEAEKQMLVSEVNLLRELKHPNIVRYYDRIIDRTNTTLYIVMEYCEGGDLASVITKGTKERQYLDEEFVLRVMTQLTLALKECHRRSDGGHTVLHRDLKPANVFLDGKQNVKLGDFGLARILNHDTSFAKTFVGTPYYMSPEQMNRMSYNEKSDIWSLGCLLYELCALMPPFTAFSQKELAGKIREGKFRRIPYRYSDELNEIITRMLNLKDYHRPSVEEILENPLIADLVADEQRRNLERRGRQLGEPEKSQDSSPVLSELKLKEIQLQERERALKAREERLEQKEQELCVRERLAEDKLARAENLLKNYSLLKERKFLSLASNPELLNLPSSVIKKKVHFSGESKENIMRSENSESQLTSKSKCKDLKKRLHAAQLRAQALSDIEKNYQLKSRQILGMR
As to conditions: at 0.1 µM.

The target in assay [5] is T3, Serine/threonine-protein kinase Nek2 (Homo sapiens). As to conditions: at 1 µM.
Assay [6] deals with Serine/threonine-protein kinase Nek6 (Homo sapiens) (UniProt Q9HC98). As to conditions: at 0.1 µM.
The target is the same in assay [7]. As to conditions: at 1 µM.
Assay [8] has as its target Serine/threonine-protein kinase Nek7 (Homo sapiens) (UniProt Q8TDX7). As to conditions: at 0.1 µM.
The target is the same in assay [9]. As to conditions: at 1 µM.
Assay [10] deals with T4, Serine/threonine-protein kinase Nek9 (Homo sapiens) (UniProt Q8TD19).
T4 sequence (whole entry): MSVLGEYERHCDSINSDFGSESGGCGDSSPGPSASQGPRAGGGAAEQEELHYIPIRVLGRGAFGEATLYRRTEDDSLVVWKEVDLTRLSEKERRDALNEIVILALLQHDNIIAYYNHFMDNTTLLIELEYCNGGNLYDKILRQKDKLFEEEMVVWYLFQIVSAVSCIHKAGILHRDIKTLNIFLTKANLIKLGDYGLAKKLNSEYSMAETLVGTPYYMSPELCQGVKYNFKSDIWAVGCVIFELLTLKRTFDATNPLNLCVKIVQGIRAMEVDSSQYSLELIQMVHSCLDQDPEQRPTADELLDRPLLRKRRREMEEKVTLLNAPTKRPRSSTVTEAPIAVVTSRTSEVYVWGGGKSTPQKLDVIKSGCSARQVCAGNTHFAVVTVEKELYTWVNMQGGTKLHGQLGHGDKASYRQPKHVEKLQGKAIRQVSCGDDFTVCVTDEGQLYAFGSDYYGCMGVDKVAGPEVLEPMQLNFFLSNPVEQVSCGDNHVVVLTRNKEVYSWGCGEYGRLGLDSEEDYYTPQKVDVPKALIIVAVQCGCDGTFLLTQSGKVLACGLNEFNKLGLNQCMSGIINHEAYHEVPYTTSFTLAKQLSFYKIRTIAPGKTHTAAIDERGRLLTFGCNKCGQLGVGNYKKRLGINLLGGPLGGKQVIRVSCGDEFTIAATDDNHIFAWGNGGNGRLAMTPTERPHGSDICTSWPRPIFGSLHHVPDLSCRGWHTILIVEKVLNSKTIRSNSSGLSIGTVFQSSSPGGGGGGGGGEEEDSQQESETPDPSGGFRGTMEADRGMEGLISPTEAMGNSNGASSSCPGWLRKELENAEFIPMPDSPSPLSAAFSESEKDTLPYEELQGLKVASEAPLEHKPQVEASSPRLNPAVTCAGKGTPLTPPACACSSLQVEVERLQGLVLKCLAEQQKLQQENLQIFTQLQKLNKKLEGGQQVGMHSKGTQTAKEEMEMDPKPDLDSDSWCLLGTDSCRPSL
As to conditions: at 0.1 µM.

Assay [11] addresses T4, Serine/threonine-protein kinase Nek9 (Homo sapiens). As to conditions: at 1 µM.
Assay [12] deals with Serine/threonine-protein kinase PLK1 (Homo sapiens) (UniProt P53350). As to conditions: at 0.1 µM.
The target is the same in assay [13]. As to conditions: at 1 µM.
In assay [14] the target is T5, Dual specificity protein kinase TTK (Homo sapiens) (UniProt P33981).
T5 sequence (whole entry): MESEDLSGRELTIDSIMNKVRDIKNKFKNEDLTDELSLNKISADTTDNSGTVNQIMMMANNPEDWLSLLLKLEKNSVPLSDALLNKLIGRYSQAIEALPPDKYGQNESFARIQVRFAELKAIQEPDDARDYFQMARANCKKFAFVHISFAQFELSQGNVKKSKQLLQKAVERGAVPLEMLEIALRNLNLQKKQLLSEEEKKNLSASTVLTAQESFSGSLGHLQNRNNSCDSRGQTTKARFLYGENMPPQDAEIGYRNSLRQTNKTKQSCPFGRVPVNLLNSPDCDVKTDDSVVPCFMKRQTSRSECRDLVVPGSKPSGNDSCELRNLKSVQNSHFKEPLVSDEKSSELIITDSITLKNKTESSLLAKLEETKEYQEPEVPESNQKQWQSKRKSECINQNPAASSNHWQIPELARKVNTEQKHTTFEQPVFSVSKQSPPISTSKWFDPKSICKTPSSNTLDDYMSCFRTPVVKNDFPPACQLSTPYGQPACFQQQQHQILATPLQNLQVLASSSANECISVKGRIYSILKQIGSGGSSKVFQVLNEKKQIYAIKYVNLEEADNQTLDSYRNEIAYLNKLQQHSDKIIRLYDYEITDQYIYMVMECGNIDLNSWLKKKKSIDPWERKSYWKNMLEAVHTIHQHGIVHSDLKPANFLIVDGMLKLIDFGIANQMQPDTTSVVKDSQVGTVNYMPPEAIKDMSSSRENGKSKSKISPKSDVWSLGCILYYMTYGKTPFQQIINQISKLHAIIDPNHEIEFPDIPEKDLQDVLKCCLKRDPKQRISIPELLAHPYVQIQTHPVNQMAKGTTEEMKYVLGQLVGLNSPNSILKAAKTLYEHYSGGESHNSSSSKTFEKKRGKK
As to conditions: at 0.1 µM.

Assay [15] has as its system T6, Receptor-type tyrosine-protein kinase FLT3 (Homo sapiens), P36888 [D835Y].
T6 sequence (whole entry): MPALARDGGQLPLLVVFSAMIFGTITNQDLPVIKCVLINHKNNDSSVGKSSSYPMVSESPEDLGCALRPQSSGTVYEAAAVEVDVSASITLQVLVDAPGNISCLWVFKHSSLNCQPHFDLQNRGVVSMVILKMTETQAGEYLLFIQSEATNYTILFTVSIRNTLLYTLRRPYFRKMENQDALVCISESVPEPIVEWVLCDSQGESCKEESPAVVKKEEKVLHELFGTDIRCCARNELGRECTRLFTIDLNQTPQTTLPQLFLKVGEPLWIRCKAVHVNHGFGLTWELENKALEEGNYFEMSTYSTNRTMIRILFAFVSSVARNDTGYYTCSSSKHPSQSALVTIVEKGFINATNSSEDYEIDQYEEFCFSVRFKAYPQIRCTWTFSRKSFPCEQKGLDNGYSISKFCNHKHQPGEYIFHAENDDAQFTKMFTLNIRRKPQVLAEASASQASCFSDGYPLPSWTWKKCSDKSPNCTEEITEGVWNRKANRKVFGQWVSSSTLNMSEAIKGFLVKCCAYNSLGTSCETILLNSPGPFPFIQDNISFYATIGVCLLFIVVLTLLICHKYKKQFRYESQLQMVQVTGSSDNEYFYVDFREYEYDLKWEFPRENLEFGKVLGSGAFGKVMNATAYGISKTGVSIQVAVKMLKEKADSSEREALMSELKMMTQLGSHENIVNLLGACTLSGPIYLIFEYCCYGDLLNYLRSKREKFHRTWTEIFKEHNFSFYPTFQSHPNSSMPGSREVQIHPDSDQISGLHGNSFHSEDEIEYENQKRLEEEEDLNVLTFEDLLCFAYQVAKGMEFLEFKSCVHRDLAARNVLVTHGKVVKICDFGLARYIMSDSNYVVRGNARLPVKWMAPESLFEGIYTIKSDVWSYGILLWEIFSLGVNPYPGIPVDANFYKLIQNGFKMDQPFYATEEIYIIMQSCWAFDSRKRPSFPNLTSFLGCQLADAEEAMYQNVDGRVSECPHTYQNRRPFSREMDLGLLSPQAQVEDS
As to conditions: at 1 µM.

Assay [16] has as its target Vascular endothelial growth factor receptor 3 (Homo sapiens) (UniProt P35916). As to conditions: at 0.1 µM.
For assay [17] the target is unchanged. As to conditions: at 1 µM.
Assay [18] has as its target Macrophage colony-stimulating factor 1 receptor (Homo sapiens) (UniProt P07333). As to conditions: at 0.1 µM.
Assay [19] shares this target. As to conditions: at 1 µM.
In assay [20] the target is Tyrosine-protein kinase Fyn (Homo sapiens) (UniProt P06241). As to conditions: at 0.1 µM.
Tyrosine-protein kinase Fyn (Homo sapiens), sequence (P06241 2-537 limits assumed): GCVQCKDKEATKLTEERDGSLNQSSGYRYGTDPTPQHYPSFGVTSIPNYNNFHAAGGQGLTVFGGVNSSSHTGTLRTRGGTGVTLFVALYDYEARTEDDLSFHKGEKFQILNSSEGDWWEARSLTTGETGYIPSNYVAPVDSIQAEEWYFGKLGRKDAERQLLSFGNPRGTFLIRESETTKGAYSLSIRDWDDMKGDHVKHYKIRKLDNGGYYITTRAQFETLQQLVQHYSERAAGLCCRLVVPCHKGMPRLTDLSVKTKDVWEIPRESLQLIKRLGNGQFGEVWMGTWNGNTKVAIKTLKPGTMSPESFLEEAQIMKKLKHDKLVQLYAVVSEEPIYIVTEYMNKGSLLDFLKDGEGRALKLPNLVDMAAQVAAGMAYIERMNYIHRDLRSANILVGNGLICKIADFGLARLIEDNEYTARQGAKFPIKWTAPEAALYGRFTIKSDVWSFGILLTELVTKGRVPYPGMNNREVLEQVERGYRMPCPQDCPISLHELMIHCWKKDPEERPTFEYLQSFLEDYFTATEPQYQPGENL

Serine/threonine-protein kinase Nek6 (Homo sapiens), sequence (Q9HC98 whole entry): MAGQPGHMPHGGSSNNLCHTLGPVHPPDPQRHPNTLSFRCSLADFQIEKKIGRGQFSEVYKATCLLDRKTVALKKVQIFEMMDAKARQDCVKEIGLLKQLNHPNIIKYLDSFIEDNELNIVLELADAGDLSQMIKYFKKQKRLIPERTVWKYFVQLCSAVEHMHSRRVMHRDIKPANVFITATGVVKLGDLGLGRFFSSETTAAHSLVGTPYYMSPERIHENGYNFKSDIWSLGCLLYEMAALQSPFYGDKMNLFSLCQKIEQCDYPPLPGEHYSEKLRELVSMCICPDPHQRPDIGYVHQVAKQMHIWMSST
Serine/threonine-protein kinase PLK1 (Homo sapiens), sequence (P53350 whole entry): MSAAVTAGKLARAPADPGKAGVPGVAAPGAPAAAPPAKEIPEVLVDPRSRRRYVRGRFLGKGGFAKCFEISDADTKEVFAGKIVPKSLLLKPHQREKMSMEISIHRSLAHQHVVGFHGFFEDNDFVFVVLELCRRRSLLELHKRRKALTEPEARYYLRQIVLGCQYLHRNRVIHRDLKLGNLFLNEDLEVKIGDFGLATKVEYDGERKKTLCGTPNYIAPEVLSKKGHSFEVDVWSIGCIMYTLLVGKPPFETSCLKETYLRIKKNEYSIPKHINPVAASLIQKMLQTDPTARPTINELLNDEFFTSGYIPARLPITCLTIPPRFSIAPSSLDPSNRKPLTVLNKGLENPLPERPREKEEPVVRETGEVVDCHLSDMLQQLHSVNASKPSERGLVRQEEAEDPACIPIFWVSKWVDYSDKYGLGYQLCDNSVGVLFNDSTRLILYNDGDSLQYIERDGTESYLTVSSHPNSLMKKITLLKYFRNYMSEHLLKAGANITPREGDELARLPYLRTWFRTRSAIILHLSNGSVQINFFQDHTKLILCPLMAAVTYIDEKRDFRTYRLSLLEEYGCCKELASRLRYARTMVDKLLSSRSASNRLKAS
Serine/threonine-protein kinase Nek7 (Homo sapiens), sequence (Q8TDX7 whole entry, looked up): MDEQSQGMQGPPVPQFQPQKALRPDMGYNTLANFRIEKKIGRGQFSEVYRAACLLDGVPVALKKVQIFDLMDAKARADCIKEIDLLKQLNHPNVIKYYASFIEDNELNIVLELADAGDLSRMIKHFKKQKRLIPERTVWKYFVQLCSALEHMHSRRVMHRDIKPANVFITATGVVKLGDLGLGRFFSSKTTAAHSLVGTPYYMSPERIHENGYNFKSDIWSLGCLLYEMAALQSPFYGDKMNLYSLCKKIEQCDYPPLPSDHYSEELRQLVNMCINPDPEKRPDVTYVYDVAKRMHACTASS
Vascular endothelial growth factor receptor 3 (Homo sapiens), sequence (P35916 whole entry): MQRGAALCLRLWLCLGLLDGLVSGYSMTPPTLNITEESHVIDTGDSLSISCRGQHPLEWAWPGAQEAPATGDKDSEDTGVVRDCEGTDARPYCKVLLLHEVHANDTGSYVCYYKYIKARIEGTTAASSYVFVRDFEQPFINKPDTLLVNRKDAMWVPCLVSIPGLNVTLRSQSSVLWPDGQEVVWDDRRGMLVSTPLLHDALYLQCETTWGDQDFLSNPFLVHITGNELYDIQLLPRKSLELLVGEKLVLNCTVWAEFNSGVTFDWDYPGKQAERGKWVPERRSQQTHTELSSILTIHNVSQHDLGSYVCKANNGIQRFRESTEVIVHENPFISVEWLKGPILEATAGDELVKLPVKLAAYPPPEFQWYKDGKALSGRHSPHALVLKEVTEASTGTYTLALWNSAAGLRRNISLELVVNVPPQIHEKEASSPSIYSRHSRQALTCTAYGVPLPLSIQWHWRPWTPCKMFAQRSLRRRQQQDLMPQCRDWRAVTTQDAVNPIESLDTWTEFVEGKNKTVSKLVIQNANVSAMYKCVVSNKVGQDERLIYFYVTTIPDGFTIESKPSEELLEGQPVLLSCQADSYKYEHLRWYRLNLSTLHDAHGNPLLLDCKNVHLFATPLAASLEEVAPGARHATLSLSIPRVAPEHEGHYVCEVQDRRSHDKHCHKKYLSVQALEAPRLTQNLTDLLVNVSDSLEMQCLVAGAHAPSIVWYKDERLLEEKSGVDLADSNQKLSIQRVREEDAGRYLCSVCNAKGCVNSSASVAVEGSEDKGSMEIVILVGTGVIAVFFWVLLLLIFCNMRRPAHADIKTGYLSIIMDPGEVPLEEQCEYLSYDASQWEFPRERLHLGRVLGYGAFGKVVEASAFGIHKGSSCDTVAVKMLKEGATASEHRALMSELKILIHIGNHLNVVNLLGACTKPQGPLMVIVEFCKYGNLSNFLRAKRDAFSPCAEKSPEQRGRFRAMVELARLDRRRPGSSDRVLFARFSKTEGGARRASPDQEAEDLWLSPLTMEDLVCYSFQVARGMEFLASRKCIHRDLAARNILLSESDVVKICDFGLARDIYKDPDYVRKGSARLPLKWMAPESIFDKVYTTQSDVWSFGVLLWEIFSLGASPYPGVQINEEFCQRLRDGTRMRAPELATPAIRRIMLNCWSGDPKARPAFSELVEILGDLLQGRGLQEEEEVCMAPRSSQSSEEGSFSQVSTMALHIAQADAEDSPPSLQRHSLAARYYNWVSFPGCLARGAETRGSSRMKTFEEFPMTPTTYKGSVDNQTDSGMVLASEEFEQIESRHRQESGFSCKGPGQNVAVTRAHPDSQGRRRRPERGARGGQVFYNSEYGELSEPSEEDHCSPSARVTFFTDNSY
Macrophage colony-stimulating factor 1 receptor (Homo sapiens), sequence (P07333 whole entry): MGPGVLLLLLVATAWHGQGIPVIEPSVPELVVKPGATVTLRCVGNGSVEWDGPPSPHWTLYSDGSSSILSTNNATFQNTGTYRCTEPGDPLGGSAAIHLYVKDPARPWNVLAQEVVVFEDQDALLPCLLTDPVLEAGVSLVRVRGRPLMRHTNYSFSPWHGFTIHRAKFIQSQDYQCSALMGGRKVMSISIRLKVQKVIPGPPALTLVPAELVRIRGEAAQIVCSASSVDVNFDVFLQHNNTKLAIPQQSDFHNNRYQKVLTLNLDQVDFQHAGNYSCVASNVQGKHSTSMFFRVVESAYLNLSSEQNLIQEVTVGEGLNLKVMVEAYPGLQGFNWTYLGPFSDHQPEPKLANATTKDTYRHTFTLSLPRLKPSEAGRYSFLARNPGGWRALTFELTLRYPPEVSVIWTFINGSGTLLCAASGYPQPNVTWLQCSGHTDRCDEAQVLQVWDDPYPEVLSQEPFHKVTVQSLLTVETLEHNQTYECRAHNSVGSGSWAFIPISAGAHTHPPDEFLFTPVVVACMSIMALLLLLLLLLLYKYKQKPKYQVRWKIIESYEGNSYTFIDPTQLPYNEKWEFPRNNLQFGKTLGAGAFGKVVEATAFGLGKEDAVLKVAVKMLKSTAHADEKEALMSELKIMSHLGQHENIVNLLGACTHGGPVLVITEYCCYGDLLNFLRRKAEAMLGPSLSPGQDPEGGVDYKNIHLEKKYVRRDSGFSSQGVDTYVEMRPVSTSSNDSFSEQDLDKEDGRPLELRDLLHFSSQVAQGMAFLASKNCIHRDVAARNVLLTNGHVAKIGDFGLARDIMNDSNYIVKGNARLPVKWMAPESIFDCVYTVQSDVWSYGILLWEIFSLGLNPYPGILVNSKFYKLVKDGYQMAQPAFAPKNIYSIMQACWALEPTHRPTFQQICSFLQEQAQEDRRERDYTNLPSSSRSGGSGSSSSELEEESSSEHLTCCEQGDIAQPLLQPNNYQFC

Consider `COC(=O)Nc1nc2cc(Oc3ccc(NC(=O)Nc4cccc(Br)c4)cc3)ccc2[nH]1`, for which the inhibition in [1] is 5.38%; in assay [2], 2.6%; in assay [3], 2.19%; in assay [4] it was 3.46%; in [5], 2.81%; in [6], 3.89%. The inhibition was 3.38% in assay [7]; 3.11% in assay [8]; 2.69% in [9]; 7.82% in assay [10]; 15.4% in assay [11]; 6.02% in assay [12]. Further, the inhibition in assay [13] worked out at 2.36%; in assay [14], 5.37%; in [15] it was 5.43%; in assay [16] it was 3.16%; in assay [17] it was 11.9%; in assay [18] it was 19.9%. For the same compound, the inhibition in assay [19] is 43.2%; in [20], 3.15%.

On to `Cc1cc(Cl)cc2c1NC(=O)C2=NNc1ccc(S(N)(=O)=O)cc1`, for which the inhibition in assay [1] amounted to 6.95%; in assay [2], 1.58%; in [3] it was 2.35%; in [4], 2.49%; in [5], 2.54%; in assay [6] it was 0.31%. Moreover, the inhibition turned out to be 1.33% in [7]; 1.91% in assay [8]; 1.96% in assay [9]; 3.08% in [10]; 10.9% in assay [11]; 6.15% in [12]. Also, the inhibition is 2.07% in assay [13]; 4.88% in [14]; -4.47% in [15]; 1.38% in assay [16]; 1.06% in assay [17]; -2.64% in assay [18]. Moreover, the inhibition came out at 8.32% in assay [19] and 0.94% in assay [20].

Broadly, the inhibition is the drop in the measured response relative to a control, in per cent.
